A short description of assay [1]: NCI Yeast Anticancer Drug Screen. Data for the rad50 strain (AID 155).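 Further: 0% = growth of vehicle-only cultures of the same strain.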 The note with it: S. cerevisiae rad50 strain growth inhibition; at 50.0 µM; stronger effect = higher value. In short, it runs like this:
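A DNA repair-deficient yeast mutant serves as the test organism; compound-induced growth inhibition is calculated against vehicle-treated cells.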

Assay [2] in a line: NCI Yeast Anticancer Drug Screen. Data for the mec2-1 strain (AID 157). As to conditions: S. cerevisiae mec2-1 strain, at 50.0 µM, stronger effect = higher value. In short, it runs like this:
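Using mec2-1 yeast: add compound, measure growth, express inhibition versus vehicle-treated cultures.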

A short description of assay [3]: NCI Yeast Anticancer Drug Screen. Data for the sgs1 mgt1 strain (AID 161).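 Further: 0% = growth of cultures given vehicle only.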 As to conditions: S. cerevisiae sgs1 mgt1 strain, at 50.0 µM, stronger effect = higher value. In short, it runs like this:
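Growth of a repair-deficient yeast mutant was monitored after compound treatment and expressed as inhibition relative to vehicle-treated cultures.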

Assay [4] in a line: NCI Yeast Anticancer Drug Screen. Data for the cln2 rad14 strain (AID 165).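 Further: 0% = growth equal to vehicle treated cultures.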 The note with it: S. cerevisiae cln2 rad14 strain, at 50.0 µM, stronger effect = higher value. In short, it runs like this:
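Yeast strain cln2 rad14, bearing defects in cell cycle control and DNA repair, serves as the test system; values reflect growth inhibition compared with vehicle.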

Assay [5] can be described thus: NCI Yeast Anticancer Drug Screen. Data for the bub3 strain (AID 167). The note with it: S. cerevisiae bub3 mutant strain, at 50.0 µM, stronger effect = higher value. The essentials:
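Inhibition values come from growth of compound-treated mutant yeast normalised to vehicle-treated controls.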

The nature of assay [6]: NCI Yeast Anticancer Drug Screen. Data for the mlh1 rad18 strain (AID 175). As to conditions: S. cerevisiae mlh1 rad18 strain growth inhibition; at 50.0 µM; stronger effect = higher value. The essentials: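 Steps: expose repair-defective yeast to compound; measure growth; express inhibition against vehicle-treated controls.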

This is an account of results in PubChem BioAssay (NCI).

This is part of a sample that, as a whole, favours compounds with a hit. Of some 79,000 tested, about 15% had one in any assay. Unmarked numbers belong to inactive results. Active and inactive are the calls of the source. No stated cut-off is given here; in the data, active means growth inhibition above about 70%; inactive means the rest.

In the case of `Cn1c(N)nc2c1c(=O)[nH]c(=O)n2C`, the growth inhibition in assay [1] was 12.6%; in assay [2], -0.75%; in assay [3] it was 5.25%; in assay [4], 13.2%; in assay [5] it was -19.4%; in assay [6] it was 21.8%.

As to `CCC(C)C(NN)C(=O)O` (stereo unspecified), the growth inhibition in assay [1] was 0.7%; in assay [2] it was -5.55%; in assay [3] it was -22.4%; in assay [4] it was -24.6%; in assay [5], 0%; in assay [6] it was -37.3%.

Turning to `Clc1cccc(Cl)c1C(Nc1ncccn1)Nc1ncccn1`, the growth inhibition is 12.2% in assay [1]; 14.8% in assay [2]; 12.1% in assay [3]; -16.4% in assay [4]; 9.6% in assay [5]; 20.4% in assay [6].

With `CCCCCC(=O)N1SC(NC(=O)OC)=Nc2ccccc21`, the growth inhibition in assay [1] was 63.5%; in assay [2], 47.5%; in assay [3], 64.8%; in assay [4], 84.3% (active); in assay [5], 90.6% (active); in assay [6], 83.5% (active).

With `S=C(S)OC1CCCCC1.[Zn+2]`, the growth inhibition is -14.9% in assay [1]; -15.8% in assay [2]; -22.2% in assay [3]; -50.9% in assay [4]; -24.8% in assay [5]; -12.2% in assay [6].

For `CNc1ccn(C2OC(CO)C(O)C2SC(C)(C)C)c(=O)n1` (stereo unspecified), the growth inhibition in assay [1] was 6.15%; in assay [2], 0.25%; in assay [3], 13.7%; in assay [4], 9.1%; in assay [5], 0.45%; in assay [6], 28.6%.

For the compound `CC(=O)NNc1nc(C)c(C(/C=C/c2ccc([N+](=O)[O-])cc2)=N/N)s1`, the growth inhibition is 22.4% in assay [1]; 9.2% in assay [2]; 3.85% in assay [3]; 17.4% in assay [4]; -0.4% in assay [5]; -12.4% in assay [6].

Consider `Cc1cc([N+](=O)[O-])ccc1NC(=O)OC(C)C`, for which the growth inhibition is -12.6% in assay [1]; -30.2% in assay [2]; 3.05% in assay [3]; 8.8% in assay [4]; 1.35% in assay [5]; -9.35% in assay [6].

Turning to `O=c1c(SCc2ccccc2)c(N2CCOCC2)cnn1-c1ccccc1`, the growth inhibition in assay [1] is 28.4%; in assay [2], -1.85%; in assay [3], 22.8%; in assay [4], 30.1%; in assay [5] it was 22.1%; in assay [6] it was 7.75%.

With `CNC(=O)C1CCCN1C(=O)C(Cl)Cl` (stereo unspecified), the growth inhibition in assay [1] was -1.95%; in assay [2], -10.6%; in assay [3], 0.9%; in assay [4], -21.9%; in assay [5] it was -10.8%; in assay [6] it was 14.2%.

With `N=C1/C(=C/c2ccco2)C(=O)N=C2SC=NN12`, the growth inhibition in assay [1] was 7.75%; in assay [2], 19.1%; in assay [3], 13.2%; in assay [4] it was -9.6%; in assay [5], -5.6%; in assay [6], 20.9%.

On to `O=C(O)c1cc(=O)c2c([nH]c3ccccc32)s1`, for which the growth inhibition is -4.9% in assay [1]; -18.7% in assay [2]; -14.6% in assay [3]; 5.25% in assay [4]; -14.3% in assay [5]; 13.3% in assay [6].

For the compound `O=C(NC1CCC(CC2CCCCC2)CC1)c1ccccc1` (stereo unspecified), the growth inhibition in assay [1] was -14.7%; in assay [2], 0.7%; in assay [3], -7.65%; in assay [4], 21.2%; in assay [5] it was 10.8%; in assay [6], 19.2%.

Regarding `COc1ccc(C2(CN(C)C)COc3cc(OC)c(OC)cc3C2=O)cc1OC` (stereo unspecified), the growth inhibition in assay [1] is 27%; in assay [2] it was 2.8%; in assay [3] it was -7%; in assay [4], 27.6%; in assay [5], -2.1%; in assay [6] it was 13.3%.

For the compound `CC(/C=C/c1ccccc1)=N\NC(=S)N/N=C(C)/C=C/c1ccccc1`, the growth inhibition in assay [1] was 10.5%; in assay [2] it was 37.6%; in assay [3], 21.5%; in assay [4], 9.3%; in assay [5], 49.5%; in assay [6] it was 11.1%.

On to `CN1CCC(C[CH2][Sn]([c]2ccccc2)([c]2ccccc2)[c]2ccccc2)CC1`, for which the growth inhibition in assay [1] was 51.1%; in assay [2] it was 99.3% (active); in assay [3] it was 50.7%; in assay [4], 63%; in assay [5] it was 49%; in assay [6] it was 57.5%.

As for `CCCCCCCC(=O)C(C)C`, the growth inhibition in assay [1] was 7.55%; in assay [2] it was 5.85%; in assay [3], 11.8%; in assay [4] it was 4.4%; in assay [5], 9.6%; in assay [6], 4.35%.

As to `NC(N)=NCCCCNCCCN=C(N)N`, the growth inhibition is -23.2% in assay [1]; -42.8% in assay [2]; 1.55% in assay [3]; 3.35% in assay [4]; -16.4% in assay [5]; -15.7% in assay [6].

With `NC(=O)C(F)(F)C(F)(F)C(N)=O`, the growth inhibition in assay [1] is -28.1%; in assay [2], -16.8%; in assay [3], -15%; in assay [4], -51.6%; in assay [5], 3.25%; in assay [6], -1.9%.

In the case of `CSc1cc(/C=C/c2ccccc2)ccc1N`, the growth inhibition in assay [1] is 1%; in assay [2] it was 1.5%; in assay [3] it was -9.45%; in assay [4], -33.5%; in assay [5], 5.25%; in assay [6], 2%.

`O=C(/N=C/c1c(O)c2ccccc2oc1=O)NC1CCCCC1`: the growth inhibition in assay [1] was -16.1%; in assay [2], -9.2%; in assay [3], -25.9%; in assay [4] it was 0.65%; in assay [5], -17.6%; in assay [6], -5.8%.
